Assay results: PubChem BioAssay (EPA / NIEHS)
Results filed as inconclusive are left out. Active and inactive are the calls of the source. How the source made its calls: active means hit-call score of the fitted dose curve at least 0.9, where 1 is the maximum; inconclusive means response in the unintended direction; inactive means score below 0.9.

Read-out: glucuronosyltransferase (UGT1A1), UGT1A1 (gene 54658)
Experiment: CLD_UGT1A1_24hr: CellzDirect (CLD) Gene Expression Assay for glucuronosyltransferase (UGT1A1) at 24 hours (AID 2283696)
Method: CLD_24hr is a cell-based, multiplexed-readout assay that uses hepatocyte, a human liver primary cell, with measurements taken at 24 hours after chemical dosing in a 96-well plate.CLD_UGT1A1_24hr is one of 16 assay component(s) measured or calculated from the CLD_24hr assay. It is designed to make measurements of mRNA induction, a form of inducible reporter, as detected with chemiluminescence signals by Quantitative Nuclease Protection Assay (qNPA) technology.Data from the assay component CLD_UGT1A1_24hr was analyzed at the endpoint, CLD_UGT1A1_24hr, in the positive analysis fitting direction relative to DMSO as the negative control and baseline of activity. Using a type of inducible reporter, gain-of-signal activity can be used to understand changes in the reporter gene as they relate to the gene UGT1A1. Furthermore, this assay endpoint can be referred to as a primary readout. To generalize the intended target to other relatable targets, this assay endpoint is annotated to the transferase intended target family, where subfamily is glucuronosyltransferase.
Human hepatocyte cultures were treated daily for two consecutive days with fresh dosing solutions containing appropriate concentrations of the 320 ToxCast chemicals (chemical identities were blinded to CellzDirect and other ToxCast collaborators), vehicle control (0.2% DMSO), and positive control inducers as summarized in Table 1. Due to the large number of treatment groups and chemicals examined, the ToxCast chemicals were divided into two groups (spanning two independent cultures of hepatocytes from separate donor preparations (Hu778: ToxCast plates 1 and 2; Hu776: ToxCast plates 3 and 4). Each preparation of human hepatocyte cultures was treated with respective vehicle control, medium only control, set of six positive controls/reference chemicals for the five hepatic receptor pathways, and a subset of eight of the ToxCast chemicals (indoxacarb, pyrithiobac-sodium, norflurazon, cyhalofop-butyl, methomyl, thiram, acetochlor, and propiconazole). These replicate data, coupled with internal replicates designed within the blinded ToxCast chemical library, provided additional data to evaluate interindividual differences between hepatocyte preparations and their potential impact on chemical profiles.Cell morphology and integrity were evaluated using phase-contrast microscopy as an indicator of hepatocyte cell health (Tyson & Green, 1987). Cultures for each treatment group (i.e., media, vehicle [0.2% DMSO], positive control inducers [multiple concentrations], and the ToxCast chemicals [multiple concentrations]) were observed and cell morphology was assessed relative to vehicle control cultures at each harvest time point (0, 6, 24, or 48 h). […] Images were evaluated at the conclusion of the study to assess changes in cell integrity and account for the effects of chemical exposure on uncharacteristic changes in concentration-dependent gene expression profiles. The results from these determinations of apparent cytotoxicity were annotated (yes/no) alongside the corresponding qNPA data for reference.At the conclusion of each treatment period, hepatocyte cultures (96-well) were washed with 1 volume of HBSS, lysed by addition of 25 ul ArrayPlate lysis buffer (HTG, Tucson, AZ), and 70 ul/well of Denaturation Oil, denatured by incubation at 95C for 10 min, and frozen at approximately -70C until analysis by nuclease protection assay (qNPA) (Roberts et al., 2007). For qNPA analysis, cell lysates were thawed at 50C for approximately 30 min, qNPA probes were added, and samples were incubated at 95C for 10 min to begin the detection process by denaturing the target RNA, dissociating the duplexes and secondary structure hybridization. At the conclusion of the hybridization period, S1 nuclease reagent was added to each sample to digest all nonprotected nucleotides at 50C for 60-90 min. […]

Row | Structure (SMILES) | outcome | AC50
1 | CCC(CC)Nc1c([N+](=O)[O-])cc(C)c(C)c1[N+](=O)[O-] | inactive | –
2 | C[N+]1(C)CCCCC1 | inactive | –
3 | S=C1NCCN1 | inactive | –
4 | CCNc1nc(Cl)nc(NC(C)(C)C#N)n1 | inactive | –
5 | COc1cc(OC)nc(Sc2cccc(Cl)c2C(=O)O)n1 | inactive | –
6 | CCOC(=O)CC(SP(=O)(OC)OC)C(=O)OCC (stereo not given) | inactive | –
7 | CCOP(=O)(OCC)Oc1cc(C)nc(C(C)C)n1 | inactive | –
8 | CN(C)C(=O)Nc1cccc(C(F)(F)F)c1 | inactive | –
9 | CCOP(=S)(OCC)OC(Cl)C(Cl)(Cl)Cl (stereo not given) | inactive | –
10 | CC(COc1ccc(Oc2ccccc2)cc1)Oc1ccccn1 (stereo not given) | – | 4080 nM (active)
11 | Nc1c(Cl)cc([N+](=O)[O-])cc1Cl | inactive | –
12 | CC[C@H](C)[C@H]1O[C@]2(C=C[C@@H]1C)C[C@@H]1C[C@@H](C/C=C(\C)[C@@H](O[C@H]3C[C@H](OC)[C@@H](O[C@H]4C[C@H](OC)[C@@H](NC)[C@H](C)O4)[C@H](C)O3)[C@@H](C)/C=C/C=C3\CO[C@@H]4[C@H](O)C(C)=C[C@@H](C(=O)O1)[C@]34O)O2 | inactive | –
13 | CCc1cnc(C2=NC(C)(C(C)C)C(=O)N2)c(C(=O)O)c1 (stereo not given) | inactive | –
14 | CON=C(C(=O)OC)c1ccccc1CON=C(C)c1cccc(C(F)(F)F)c1 | inactive | –
15 | CCOP(=S)(OCC)Oc1ccc2c(C)c(Cl)c(=O)oc2c1 | – | 1090 nM (active)
16 | CCCCSP(=O)(SCCCC)SCCCC | – | 1900 nM (active)
17 | COP(=O)(OC)OC(Br)C(Cl)(Cl)Br (stereo not given) | inactive | –
18 | C#CCC1=C(C)C(OC(=O)C2C(C=C(C)C)C2(C)C)CC1=O (stereo not given) | inactive | –
19 | CCOP(=S)(OCC)Oc1ccc([N+](=O)[O-])cc1 | inactive | –
20 | CCc1cccc(CC)c1N(COC)C(=O)CCl | inactive | –

Row | Structure (SMILES) | outcome | AC50
21 | CCOP(=S)(Oc1cnc(C(C)(C)C)nc1)OC(C)C (stereo not given) | – | 3140 nM (active)
22 | CCOP(=S)(OCC)SCCSCC | – | 24600 nM (active)
23 | CSc1nc(NC(C)C)nc(NC(C)C)n1 | inactive | –
24 | CCOP(=O)(SC(C)CC)N1CCSC1=O (stereo not given) | inactive | –
25 | CCC(=NOC/C=C/Cl)C1=C(O)CC(C2CCOCC2)CC1=O (stereo not given) | inactive | –
26 | CC(=NC#N)N(C)Cc1ccc(Cl)nc1 | inactive | –
27 | CN1COCN(Cc2cnc(Cl)s2)C1=N[N+](=O)[O-] | inactive | –
28 | Cc1nn(-c2cc(NS(C)(=O)=O)c(Cl)cc2Cl)c(=O)n1C(F)F | inactive | –
29 | C#CC(C)(C)NC(=O)c1cc(Cl)cc(Cl)c1 | – | 1690 nM (active)
30 | CCCSP(=O)(OCC)SCCC | inactive | –
31 | CCc1cccc(C)c1N(C(=O)CCl)C(C)COC (stereo not given) | inactive | –
32 | CNC(=O)Oc1cccc2c1OC(C)(C)O2 | inactive | –
33 | CSc1nnc(C(C)(C)C)c(=O)n1N | inactive | –
34 | Cc1ccn2nc(S(=O)(=O)Nc3c(F)cccc3F)nc2n1 | inactive | –
35 | COc1ccc(C(=CC(=O)N2CCOCC2)c2ccc(Cl)cc2)cc1OC | inactive | –
36 | CC1(C(=O)Nc2ccc(O)c(Cl)c2Cl)CCCCC1 | inactive | –
37 | CCCOCC(=Nc1ccc(Cl)cc1C(F)(F)F)n1ccnc1 | inactive | –
38 | C[Si](Cn1cncn1)(c1ccc(F)cc1)c1ccc(F)cc1 | inactive | –
39 | CCCOc1nn(C(=O)NS(=O)(=O)c2ccccc2C(=O)OC)c(=O)n1C | inactive | –
40 | FC(F)C(F)(F)OCC(Cn1cncn1)c1ccc(Cl)cc1Cl (stereo not given) | inactive | –
